Screening results as filed in PubChem BioAssay.
A selection: hits, their analogues and other compounds. The true share with any hit is near 1.8%.
Neddyl block: cullin neddylation inhibition; calls only at 25 µM; AID 651699; 0.58% of 360,000 active; TR-FRET cullin neddylation, biochemical; in the data active = inhibition above about 36%
UBC13 inh: human UBC13 polyubiquitination inhibition; P61088; UBC13 polyubiquitin chain formation, TR-FRET; inhibition, % at 20 µM; 0.47% of 330,000 active; AID 485273; in the data active = inhibition above about 45%, passing the limit was not always enough
Target sequence (P61088 whole entry, looked up): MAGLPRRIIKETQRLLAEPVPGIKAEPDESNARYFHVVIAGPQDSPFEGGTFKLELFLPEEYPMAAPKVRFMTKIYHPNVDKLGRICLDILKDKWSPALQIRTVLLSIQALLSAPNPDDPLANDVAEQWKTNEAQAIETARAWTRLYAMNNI
MBD2 DNA inh: MBD2-methylated oligo binding inhibition; AID 686964; 0.31% of 370,000 active; Q9UBB5; TR-FRET, MBD2 binding to methylated oligonucleotide; inhibition, % at 4.4 µM; in the data active = inhibition above about 13%
Target sequence (Q9UBB5 whole entry, looked up): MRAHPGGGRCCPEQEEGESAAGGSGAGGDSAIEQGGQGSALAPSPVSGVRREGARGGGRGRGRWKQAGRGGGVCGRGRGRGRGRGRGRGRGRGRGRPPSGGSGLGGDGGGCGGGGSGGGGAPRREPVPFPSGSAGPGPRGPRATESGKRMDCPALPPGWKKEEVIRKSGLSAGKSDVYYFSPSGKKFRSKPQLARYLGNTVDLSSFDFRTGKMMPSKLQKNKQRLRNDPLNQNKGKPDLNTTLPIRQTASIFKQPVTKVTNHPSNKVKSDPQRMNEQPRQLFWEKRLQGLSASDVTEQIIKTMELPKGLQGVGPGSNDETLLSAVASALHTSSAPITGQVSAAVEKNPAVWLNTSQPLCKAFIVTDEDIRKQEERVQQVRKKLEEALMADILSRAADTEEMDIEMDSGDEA
UHRF1 binding: blocks human UHRF1 binding to methylated DNA. UHRF1 binding to methylated oligo, TR-FRET. 0.75% of 370,000 active. inhibition, % at 4.4 µM. Q96T88; in the data active = inhibition above about 21%;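 also: UHRF1 SRA domain binding a hemimethylated CpG hairpin DNA probe; 0% = median of test compound wells and 100% = reference inhibitor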
* marks the source's active call; other numbers are inactive results; i = inactive; nt = no result shown; + = active, no number.

SMILES	Neddyl block	UBC13 inh	MBD2 DNA inh	UHRF1 binding
Cc1cccc(N2CCN(C(=S)Nc3ccc4nc(N5CCN(C)CC5)cc(C)c4c3)CC2)c1C	i	nt	-7	-4
C[C@@H]1C=C(C(=O)O)O[C@H](OCc2ccc(CO)cc2)C1	i	-16	0	55*
O=C(NCc1ccc(F)cc1)c1ccc(NC(=O)C2CCCO2)cc1 (centres undefined)	i	6	2	38*
COc1ccc(-c2cc(C(=O)N3CCN(c4ccccc4O)CC3)c3ccccc3n2)cc1	i	-5	0	0
CCOC(=O)c1sc2nc(C)cc(C)c2c1N	nt	9	-5	-2
O=C(c1cccc(S(=O)(=O)Nc2ccccc2Cl)c1)N1CCCCCC1	i	14	2	1
O=C1c2cccc(Sc3ccccc3)c2C(=O)c2c(Sc3ccccc3)cccc21	i	-71	10	24*
COc1ccc(NC(=O)CSc2nnc(-c3cccnc3)o2)c(OC)c1	i	-3	2	4
Cn1cncc1C#Cc1ccc2cc(CCCO)oc(=O)c2c1	+	5	-4	-8
CCOc1ccccc1NC(=O)c1ccc(CN2CCc3ccccc3C2)cc1	i	2	-2	-3
NCCSc1c(-c2ccccc2)[nH]c2ccccc12	nt	18	-7	0
O=C(O)c1ccc(-c2ccc(/C=C3\NC(=O)N(Cc4ccc(Cl)cc4)C3=O)o2)cc1Cl	i	-13	22*	77*
CCn1c(Oc2cccc(Br)c2)nc2c1c(=O)n(C)c(=O)n2C	i	-2	-1	1
O=C(CN1CCCCC1)Nc1scc2c1c(=O)oc1ccccc12	i	-14	5	21*
COc1ccccc1C(=O)N1CCN(C(=O)[C@H]2O[C@@H](n3cnc4c(N)ncnc43)[C@H](O)[C@@H]2O)CC1	i	nt	12	24*
Nc1ncnc2c1ncn2[C@@H]1O[C@H](CNCc2cccc(C#Cc3ccccc3)c2)[C@@H](O)[C@H]1O	+	nt	-3	1
CCOC(=O)COc1c(C=O)cc(Br)cc1OC	i	5	1	28*
CCc1nc2c(c(=O)c3ccccc3n2C)c(=O)n1C1CCCCCC1	i	-4	1	59*
CCN(CC)CCN(Cc1cc2cc3c(cc2[nH]c1=O)OCO3)C(=S)NCc1ccco1	i	4	-3	-1
Nc1nc(-c2ccc(S(=O)(=O)N3CCCCC3)cc2)cs1	+	9	1	-2
CCOC(=O)C1CCN(C(=O)CCNC(=O)Cn2ccc3ccccc3c2=O)CC1	i	3	-3	-1
CC(=O)Nc1ccc(SCC(=O)NCCc2ccc(F)cc2)cc1	i	-5	2	4
COC(=O)c1ccc(NC(=O)c2nc(S(=O)(=O)Cc3cccc(C)c3)ncc2Cl)cc1	i	15	-4	-4
COc1ccc(CN(C(=O)c2snc(C(N)=O)c2N)C(C(=O)NC2CCCC2)c2ccco2)cc1 (centres undefined)	i	34	-3	2
N#CCSc1ccsc1C(=O)Nc1ccc(F)cc1	i	-6	-3	0
SMILES	Neddyl block	UBC13 inh	MBD2 DNA inh	UHRF1 binding
COc1cccc2c1C(=O)c1c(O)c3c(c(O)c1C2=O)CC(O)(C(C)=O)CC3OC1CC(O)C(O)C(C)O1 (centres undefined)	i	nt	78*	81*
O=C(NCc1ccccc1Cl)C1CCCN(c2ncnc3c2nc2n3CCCCC2)C1 (centres undefined)	i	22	-6	0
CC1(C(=O)NCc2ccccc2)CN(S(C)(=O)=O)CC(=O)N1Cc1cccc(F)c1 (centres undefined)	i	nt	-1	4
CC(=O)Nc1ccc2c(O)cc(S(=O)(=O)O)cc2c1	i	nt	1	2
O=C(O)c1cc(-c2c[nH]c3ccccc23)nc2ccc3ccccc3c12	nt	15	1	21*
CCOC(=O)c1oc2ccc(CNC(C)(C)C)c(Cl)c2c1C	i	-3	-3	97*
O=C(Nc1ccccn1)c1ccc2c(=O)n3c(nc2c1)CCCCC3	i	-11	10	21*
Cc1ccc(S(=O)(=O)/C(C#N)=C/c2c(N3CCC(C(N)=O)CC3)nc3c(C)cccn3c2=O)cc1	i	10	9	22*
CC1CN(C(=O)COC(=O)c2c(Cl)cccc2Cl)CC(C)O1 (centres undefined)	i	-1	0	-2
O=S(=O)(O)c1ccc(O)c2cc(Nc3ccccc3)ccc12	i	nt	70*	92*
C[C@@H]1CN([C@@H](C)CO)C(=O)c2cc(Br)cnc2O[C@H]1CN(C)C(=O)C1CCCCC1	i	nt	-4	-3
COC(=O)c1ccc(C(=O)OC)c(=O)[nH]1	+	3	3	3
CC(C)C[C@@H](CN1CCC[C@H]1CN1C(=O)C(=O)NC[C@@H]1Cc1ccccc1)N1C[C@H](Cc2ccccc2)N(CCc2ccccc2)C(=O)C1=O	i	nt	-1	-1
Cc1cc(NC(=O)CC(CN(C)S(=O)(=O)c2ccccc2)c2ccccc2)no1 (centres undefined)	i	10	8	8
O=C(N/N=C/c1c(O)n(Cc2ccco2)c(=O)[nH]c1=O)c1ccccc1	i	-3	-5	34*
CCC(=O)Nc1nnc(S(=O)(=O)N(C)Cc2ccco2)s1	i	4	-3	21*
CC1CC(C)CN(S(=O)(=O)c2cc3c4c(c2)CCN4C(=O)CC3)C1 (centres undefined)	i	-9	1	-2
COc1ccc(/C=C2\CCCC3C2=NN(C(=O)CSc2ncn[nH]2)C3c2ccc(OC)cc2)cc1 (centres undefined)	+	6	-5	-5
COC(=O)CCCn1cc(CN2CC(N3CCN(C)CC3)CS2(=O)=O)nn1 (centres undefined)	i	nt	8	24*
Cc1cc2nc3n(c2cc1C)CC1CC(C(=O)NCc2ccco2)N(C)C31 (centres undefined)	i	1	8	45*
COc1ccc(NC(=O)N(CCC(C)C)C(C)c2ccccn2)c(OC)c1 (centres undefined)	i	1	-1	-1
Cc1c(/C(O)=C2\C(=O)C(=O)N(CCN(C)C)C2c2ccco2)cnn1-c1ccccc1 (centres undefined)	i	2	0	1
COc1cc(NC(=O)N2c3ccccc3Sc3ccccc32)c(C(=O)O)cc1OC	+	9	-6	-1
COc1cccc(C#Cc2cnc3c(c2)C(=O)N([C@@H](C)CO)C[C@H](C)[C@H](CN(C)C(=O)C2CCC2)O3)c1	i	nt	9	22*
COc1cc2c(C(F)(F)F)c(-c3ccsc3)oc(=O)c2cc1OC	i	0	7	21*
SMILES	Neddyl block	UBC13 inh	MBD2 DNA inh	UHRF1 binding
CCOc1ccccc1NC(=O)CN1c2cccc3cccc(c23)S1(=O)=O	+	6	1	2
Cc1nc2c(c3c1[nH]c1ccccc13)C(=O)CC(C)(C)C2	+	15	-2	-1
CCNC(=O)CC1C(=O)N(c2ccccc2)C(=O)N1CCC(C)C (centres undefined)	i	3	10	3
NC(Cc1c[nH]c2ccccc12)C(=O)NCc1ccccc1 (centres undefined)	i	-2	-2	25*
COc1ccc(C)cc1NC(=O)c1ccc2c(c1)OCO2	i	9	3	-1
CC(=Nc1ccc(C)cc1)c1sc2ccccc2c1O	i	6	2	-5
O=C(Nc1ccc(S(=O)(=O)N2CCCCC2)cc1)C1CCCN(C(=O)c2ccc(Cl)cc2)C1 (centres undefined)	i	40	-3	1
NNC(=O)CNC(c1ccccc1)c1cc(Br)ccc1NC(=O)CCN1CCOCC1 (centres undefined)	i	12	2	1
O=C1N/C(=N/NC(=O)c2cccc3ccccc23)S/C1=C\c1ccccc1OCc1ccccc1	nt	nt	-2	-1
CCOc1cc(C(=O)Nc2ccc3c(c2)OCO3)ccc1OCCOc1ccccc1Cl	i	2	3	2
CC(C)(C)[C@@H]1COC(=O)[C@@H](Cc2ccc(F)cc2)C/C=C\C[C@H](CC(=O)N(CCO)Cc2ccccc2)C(=O)N1	i	-15	-4	1
CCN(CC(=O)NCc1cccs1)C(=O)/C=C/c1cccc(OC)c1OC	+	6	-6	-1
Cc1cc(C(=O)OCC(=O)Nc2cccc(S(=O)(=O)N3CCOCC3)c2)c(C)o1	i	5	-2	-1
